In PubChem BioAssay (NCATS):
“And” between values parts separate entries of the source, which are not always exact repeats. Identical values can stand only once. Results filed as inconclusive are left out. A call without a number means that no potency is given here. A structure can be active in one record and inactive in another. The source made the active and inactive calls. Calls follow the shape of the dose curve; as a rule, active = well fitted inhibition curve with a large enough effect; inconclusive = small, poorly fitted or top-dose-only effect; inactive = no such curve, though single readings can be large or run the other way.

test: Primary qHTS for small molecule stabilizers of the endoplasmic reticulum resident proteome: Secreted ER Calcium Modulated Protein (SERCaMP) assay (AID 1508630); details: SH-SY5Y GLuc-SERCaMP (Gaussia luciferase released on ER calcium loss) secretion, thapsigargin, luminescence; series mostly up to 38.4 µM
How it was run: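 The SH-SY5Y reporter protocol was run at 3 concentrations up to 38.3 uM (primary) or 11 concentrations (follow-up): 16 h compound, 100 nM thapsigargin for 4 h, then extracellular luciferase luminescence.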
Potency is read from the fitted curve at half-maximal effect.

| SMILES | Potency |
| --- | --- |
| O=c1[nH]cc(F)c(=O)[nH]1 | inactive |
| CC[C@@]1(O)C(=O)OCc2c1cc1n(c2=O)Cc2cc3c(CN(C)C)c(O)ccc3nc2-1 | inactive |
| COc1cc2nc(N3CCN(C(=O)C4COc5ccccc5O4)CC3)nc(N)c2cc1OC (stereo not given) | inactive |
| C[C@](N)(Cc1ccc(O)c(O)c1)C(=O)O | inactive |
| CN1CCN2c3ccccc3Cc3ccccc3C2C1 (stereo not given) | inactive |
| CN(CCOc1ccc(NS(C)(=O)=O)cc1)CCc1ccc(NS(C)(=O)=O)cc1 | inactive |
| NCCCCCC(=O)O | inactive and 33.5 µM (active) |
| CCc1cccc2c3c([nH]c12)C(CC)(CC(=O)O)OCC3 (stereo not given) | inactive |
| CC(C)NCC(O)COc1ccc(CCOCC2CC2)cc1 (stereo not given) | inactive |
| Nc1ccn([C@H]2CC[C@@H](CO)O2)c(=O)n1 | inactive |
| O=C1N(c2ccccc2)c2ccccc2C1(Cc1ccncc1)Cc1ccncc1 | inactive |
| Cc1cc(C(C)(C)C)cc(C)c1CC1=NCCN1 | inactive |
| Cc1cc(C(C)(C)C)c(O)c(C)c1CC1=NCCN1 | inactive |
| COc1cc2nc(N3CCN(C(=O)c4ccco4)CC3)nc(N)c2cc1OC | inactive |
| CCC1(c2ccccc2)C(=O)NCNC1=O | inactive |
| Cc1cn([C@H]2C=C[C@@H](CO)O2)c(=O)[nH]c1=O | inactive |
| CCOC(=O)c1ncn2c1CN(C)C(=O)c1cc(F)ccc1-2 | inactive |
| Nc1c2c(nc3ccccc13)CCCC2 | inactive |
| COC(=O)Nc1nc2ccc(C(=O)c3cccs3)cc2[nH]1 | inactive |
| O=c1c(-c2ccc(O)cc2)coc2cc(O)cc(O)c12 | inactive |
